Assay outcomes (PubChem BioAssay)
Compounds with a hit are over-represented: about 9.2% of the library has one in this group of screens.
FLuc modulator – inhibits or activates purified firefly luciferase, miR-21 counter-screen; P08659; purified FLuc, Km substrates, luminescence inhibition; Potency, µM (highest dose often 57.5 µM), usual class: inhibitors; 6.9% of 360,000 active; AID 588342; note: nearly all actives have a fitted effect of over 55% in size
Target sequence (P08659 whole entry, looked up): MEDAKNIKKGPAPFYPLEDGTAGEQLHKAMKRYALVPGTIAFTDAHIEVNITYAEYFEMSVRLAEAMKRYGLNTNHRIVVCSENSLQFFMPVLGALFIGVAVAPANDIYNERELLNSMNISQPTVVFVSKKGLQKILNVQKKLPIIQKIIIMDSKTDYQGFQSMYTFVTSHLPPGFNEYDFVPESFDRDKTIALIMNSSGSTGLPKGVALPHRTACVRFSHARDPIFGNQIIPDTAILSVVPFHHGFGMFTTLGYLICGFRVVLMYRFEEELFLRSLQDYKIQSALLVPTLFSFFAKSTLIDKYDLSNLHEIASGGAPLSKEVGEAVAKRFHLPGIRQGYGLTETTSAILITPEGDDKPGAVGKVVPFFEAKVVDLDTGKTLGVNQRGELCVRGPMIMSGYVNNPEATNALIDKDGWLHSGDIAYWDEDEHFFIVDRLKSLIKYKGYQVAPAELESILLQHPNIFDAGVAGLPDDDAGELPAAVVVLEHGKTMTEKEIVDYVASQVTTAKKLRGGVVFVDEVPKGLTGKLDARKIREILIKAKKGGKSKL
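Purified P. pyralis luciferase (10nM final) with 10uM D-luciferin and 10uM ATP (Km levels) in 50mM Tris acetate pH 7.5, 10mM Mg acetate, 0.01% Tween-20, 0.05% BSA; qHTS 6-point titration, ~60 µM downward; luminescence read.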
ELG1 genotoxic – induces genotoxicity in HEK293T cells with luciferase-tagged ELG1. HEK293T ELG1-luciferase reporter, luminescence, 16 h. Potency, µM (top dose mostly 46 µM), actives largely listed as activators. 1.3% of 330,000 active. AID 504466; note: nearly all actives have a fitted effect of over 60% in size
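Quantitative HTS format in 1536-well plates. HEK293T ELG1-luciferase reporter cells receive test compound and are incubated 16 hr at 37 °C, 5% CO2; ONE-Glo added, 30 min room temperature, then luminescence read.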
SMN2 splice up – SMN2 splice variant enhancement; HEK293 SMN2-luciferase splicing reporter, luminescence, 30-36 h; Potency, µM (top dose mostly 46.1 µM), actives largely listed as activators; 2.8% of 210,000 active; AID 1458; note: nearly all actives have a fitted effect of over 55% in size
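HEK293 cells carry an SMN2 minigene-luciferase reporter in which exon 7 inclusion puts luciferase in frame. Cells were seeded at 2000 cells/well, attached for 10-12 hours, then exposed to compounds for 30-36 hours at 37C before ONE-Glo luminescence.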
Rab9 promoter act – activates the Rab9 promoter | AID 485297 | 2.8% of 320,000 active | Potency, µM (highest dose often 9.22 µM), usual class: activators | Huh7 Rab9 promoter-luciferase reporter, luminescence, 24 h; note: nearly all actives have a fitted effect of over 60% in size
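Stable Rab9-luc Huh7, 1500 cells/well, 2 h settle; cmpd in DMSO, 24 h, 37 °C/5% CO2; luciferase reagent 10 min RT; luminescence.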
ELG1 repair inh – ELG1-dependent DNA repair inhibition. HEK293T ELG1-luciferase reporter, luminescence, 16 h; DNA damage induced by 5-fluorouridine. Potency, µM (doses to about 46.1 µM), usual class: inhibitors. 2.3% of 330,000 active; note: nearly all actives have a fitted effect of over 55% in size
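DMSO vehicle served as the neutral condition. Each well held 2,000 cells given 5-fluorouridine plus compound; after 16 hr at 37 °C/5% CO2, ONE-Glo was added and luciferase measured 30 min later.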
NPC1 prom act – NPC1 promoter activation; Potency, µM (top dose mostly 9.22 µM), usual class: activators; Huh7 NPC1 promoter luciferase reporter, 24 h; 2.4% of 320,000 active; note: nearly all actives have a fitted effect of over 60% in size
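Huh7 cells stably carrying NPC1 promoter–luciferase, plated in Opti-MEM with 10% FBS for 2 h, were exposed to compound in DMSO for 24 h at 37 °C; luciferase reagent was added for 10 min and luminescence read.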
Numbers stand for hits; 0 = inactive; ? = inconclusive; - = no result shown; [ ] = another dose, or the depositor's remark. Calls come from the whole dose curve; as a rule, active = well fitted curve in the direction sought with a large enough effect; inconclusive = small, poorly fitted or top-dose-only effect, or another doubt; inactive = no such curve, though single readings can be large; an effect the other way counts as inactive or inconclusive.

SMILES	FLuc modulator	ELG1 genotoxic	SMN2 splice up	Rab9 promoter act	ELG1 repair inh	NPC1 prom act
CCCn1c(C)cc(C(=O)COC(=O)c2ccc[nH]c2=O)c1C	2.7µM	?	-	1.3µM	?	?
CCOC(=O)Nc1ccc2c(CN3CCN(S(=O)(=O)c4ccccc4F)CC3)cc(=O)oc2c1	0	0	-	0	6.5µM	0
COc1ccc(-c2noc(CCC(=O)N3CCN(c4cccc(OC)c4)CC3)n2)cc1	-	0	-	-	25.9µM	-
O=C(O)c1ccc(NC(=O)c2cn(-c3ccccc3)nc2-c2ccc(F)cc2)cc1	2.7µM	0	-	?	?	0
Cc1ccc(NC(=O)CN2C(=O)CCc3ccccc32)cc1C	23.9µM	-	-	-	-	-
CCN1C(=O)c2ccc(C(=O)Nc3ccc4c(c3)OCO4)cc2C1=O	2.69µM	?	-	0	?	0
O=C(Nc1nnc(-c2ccccc2)s1)c1ccc(F)cc1	0	?	?	1.4µM	?	?
Cc1ccc(OCc2cc(C(=O)NCc3ccc(OC(F)(F)F)cc3)no2)cn1	0	0	-	0	0	0
Cc1ccc(OCCn2cnc3cc([N+](=O)[O-])ccc3c2=O)cc1	0	0	0	0	21µM	0
CCOc1ccc(CN(C)c2nc(-c3cccnc3)nc3ccccc23)cc1OC	0	0	-	0	18µM	0
O=[N+]([O-])c1cccc(-c2csc(Nc3ccccc3)n2)c1	13.5µM	0	-	?	?	0
Cc1c(Cl)cccc1NC(=O)Cn1cc(C(=O)C2CCCCC2)c2ccccc21	0	-	0	-	-	-
O=C(COC(=O)Cc1ccc(F)cc1)NC1CCCCC1	0	0	-	0	0	0
O=C(CSc1nc2ccccc2n1Cc1ccc(Cl)cc1)N/N=C/c1ccc(C(=O)O)cc1	?	0	0	0	0	0
COc1cccc(-c2ccc(SCc3ccccn3)nn2)c1	11µM	?	11µM	2.8µM	?	3.5µM
Cc1nn(-c2nc3ccccc3s2)c(N)c1-c1ccc(Cl)cc1	3.01µM	?	11.2µM	?	?	?
CCCCOc1ccc(C2(C)NC(=O)N(C)C2=O)cc1 (stereo unspecified)	0	0	-	0	0	0
Cc1ccc(C(=O)Cn2nnc(-c3cccs3)n2)cc1	5.36µM	0	-	3.16µM	0	?
COC(=O)CSc1n[nH]c(-c2ccncc2)n1	0	0	0	0	0	0
O=C(COC(=O)Cc1ccccc1F)Nc1ccc(SC(F)F)cc1	13µM	0	?	0	0	0
CC1CCCCN1C(=O)Cn1ncc2c3ccccc3n(Cc3ccccc3F)c2c1=O (stereo unspecified)	0	-	0	-	-	-
COC(=O)c1sccc1NC(=O)CC1C(=O)NCCN1C(=O)Nc1ccccc1 (stereo unspecified)	0	0	-	0	?	0
CCCCNC(=O)CSc1nc2cc3c(cc2c(=O)n1CCCCCC(=O)NCc1ccc(OC)cc1)OCO3	0	-	-	-	-	-
CCc1noc2nc(C)n(CC(=O)O)c(=O)c12	0	-	0	-	-	-
COc1ccc(-c2cn3cccnc3n2)cc1NC(=O)c1cc(OC)c(OC)c(OC)c1	21µM	0	0	0	8.2µM	0
SMILES	FLuc modulator	ELG1 genotoxic	SMN2 splice up	Rab9 promoter act	ELG1 repair inh	NPC1 prom act
CC(NC(=O)CSc1nnc2n1CCCCC2)c1ccccc1Cl (stereo unspecified)	0	0	-	0	0	0
OC[C@H]1O[C@@H](n2cnc3cncnc32)[C@H](O)[C@@H]1O	-	-	0	0	-	0
COCCCNC(=O)c1ccc(Cn2c(SCc3ccc(F)cc3)nc3cccnc32)cc1	3.4µM	-	-	-	-	-
Cc1cc(=O)[nH]c(N/N=C/c2cn(CCC#N)nc2-c2ccccc2)n1	19µM	0	0	0	0	0
COc1ccccc1C1CCN(C(=O)c2ccccc2)CC1	0	0	-	0	0	0
CC(=O)c1ccc(NC(=O)CCc2c(C)nn(-c3ccc(N4CCOCC4)nn3)c2C)cc1	17µM	0[9.26 µM]	-	?	?	?
Cc1ccc(C(C2C(=O)CC(C)(C)CC2=O)C2C(=O)CC(C)(C)CC2=O)s1	21µM	0	0	0	?	0
Cn1c(C(C)(O)C(O)c2ccccc2)nc2ccccc21 (stereo unspecified)	0	0	0	0	0	0
COCCn1c(SCC(=O)Nc2ccc(Cl)c(S(=O)(=O)N(C)C)c2)nc2ccccc21	0	0	0	0	18.4µM	0
COCCn1c(=O)[nH]c(=O)c2c1nc(-c1ccc(-c3ccc(Cl)cc3[N+](=O)[O-])o1)n2Cc1ccccc1	0	0	?	0	13µM	0
CC(NC(=O)Nc1ccc(Cl)cc1)c1ccc2c(c1)OCO2 (stereo unspecified)	0	0	-	0	0	0
Cc1ccc(-c2nc(CN(Cc3c(C)nn(C)c3C)C(C)C)c(C)o2)o1	0	0	-	0	0	0
CC1(C(=O)OCC(=O)Nc2ccc3ccccc3c2)CC1(Cl)Cl (stereo unspecified)	19µM	0	0	0	0	0
CC(=O)c1c(C)oc2ccc(NS(=O)(=O)c3ccc(F)cc3C)cc12	0	0	-	0	6.51µM	0
O=C(NCCc1ccccc1)c1ccc(-c2ccccc2C(F)(F)F)o1	?	0	0	0	0	0
Cc1cc(-c2ccc([N+](=O)[O-])cc2)nc2ccccc12	?	0	?	0	0	0
COc1ccc2oc(C(=O)NCCc3ccccc3)c(C)c2c1	?	?	-	?	?	0.45µM
CN(C)c1ccc(C(=N)c2ccc(N(C)C)cc2)cc1	-	-	0	-	-	-
CN(C)/C=N/c1sc2c(c1C#N)CCC2	0	0	0	0	0	0
N#C/C(=C\c1ccc(Cl)cc1)c1n[nH]c(Cn2cncn2)n1	0	0	0	0	0	0
Cn1c(CCC(=O)Nc2ccc(F)cc2)nc2cc(S(=O)(=O)N3CCOCC3)ccc21	0	0	-	0	0	0
CC(Sc1nnc(Cc2ccccc2)o1)C(=O)NC1(C#N)CCCCC1 (stereo unspecified)	-	0	-	-	0	-
O=C(COC(=O)c1cccnc1Cl)c1ccc(Cl)s1	-	0	-	-	0	-
CS(=O)(=O)Nc1ccc(C2=NN(C(=O)c3ccco3)C(c3ccco3)C2)cc1 (stereo unspecified)	?	0	-	0	?	0
COc1cc(C2c3c(c(C)c(C)oc3=O)Oc3c(C)c(C)oc(=O)c32)ccc1OS(=O)(=O)c1ccc(C)cc1	0	0	-	0	0	0
N/C(=N\OC(=O)Cc1cccs1)c1ccc(Cl)cc1	13µM	?	-	0	?	0
O=C(Nc1ccccc1C(=O)O)c1ccccc1	?	0	0	0	?	0
COc1ccc(C(=O)NCCc2ccccc2)cc1OC	?	0	-	4µM	?	?
CC(=O)Nc1ccc(S(=O)(=O)N2CCC(NC(=O)C(Cc3cccc(F)c3)NC(C)=O)CC2)cc1 (stereo unspecified)	0	0	-	0	0	0
O=C(Nc1ccccc1Cl)c1ccccc1Cl	0	0	0	0	0	0
